Potency and affinity values are given separately.
The compounds below were run against Cyclin-dependent kinase 2 (Homo sapiens) (UniProt P24941) (assay: CDK2 kinase inhibitors, off-target check, dose response, selectivity assay for Dyrk1A inhibitor project, biochemical, cherry-picked samples (AID 602127)). Settings: CDK2/cyclin A kinase, ADP-Glo luminescence, 60 min; series mostly up to 10 µM; activity change, negative = inhibition: at the top concentration;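 active means every repeat test judged active, meaning a falling signal with potency within twice the top valid dose; inconclusive means repeat tests disagree on the call; inactive means every repeat test inactive, including signal moving upward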.

Activity change, negative = inhibition, inactive:
Cc1ccc(CNc2ncnc3ccc(-c4ccc5c(c4)OCO5)cc23)o1 -4.91%, COc1cccc(NC(=O)Nc2ccc3c(c2)N(C)C(=O)CS3)c1 -5.88%, Clc1cc(Cl)cc(CNc2ncncc2-c2ccc3c(c2)OCO3)c1 6.67%, O=C(NCc1ccco1)c1sc2ccccc2c1Cl 2.35%, c1csc(CNc2ncnc3ccc(-c4ccoc4)cc23)c1 -17.2%, COc1cccc(Nc2nc(-c3ccc(O)cc3)cs2)c1 -12.6%, CCOC(=O)c1ccc2ncc(C(=O)OCC)c(Nc3ccc(N4CCOCC4)cc3)c2c1 -17.7%, COc1cccc(Nc2ncnc3ccccc23)c1 -17.9%, Cc1noc(NS(=O)(=O)c2ccc(NC(=O)c3oc4ccc(Cl)cc4c3C)cc2)c1C -14.5%, Cc1nc(NC(=O)c2ccccc2)sc1-c1csc(N)n1 -8.19%, Cc1ccsc1CN(C)c1ncnc2ccc(-c3ccc(CO)o3)cc12 -20.1%, Clc1ccc(Nc2nccc(-c3ccc4c(c3)OCO4)n2)cc1 14%, Fc1c(-c2ccc3ncnc(NCc4cccs4)c3c2)ccc2c1OCO2 -2%

— PubChem BioAssay AID602127 (Broad Institute, 2011)
